Screening data deposited in PubChem BioAssay by Broad Institute.
The full list was thinned out, with hits kept by preference.
miR-122 inh: raises miR-122 sensor activity in Huh7 cells. Huh7 psiCHECK-miR122 Renilla luciferase sensor, 48 h. activation, % at 12.5 µM. 340,000 compounds, 0.14% hits. AID 623901;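 active = mean activation of 30% or more, with every replicate also reaching 30%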;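 note: 0% = median of neutral control wells and 100% = median of positive control wells; higher luciferase signal means stronger suppression of miR-122 activity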
Active calls of the source: *.

SMILES	miR-122 inh
C[C@H](CO)N1C[C@H](C)[C@H](CN(C)C(=O)Cc2ccccn2)Oc2ncc(-c3cccc(C(=O)N(C)C)c3)cc2C1=O	-5
COCC#Cc1cnc2c(c1)C(=O)N([C@@H](C)CO)C[C@H](C)[C@H](CN(C)C(=O)C1CCOCC1)O2	1
C/C=C/c1ccc2c(c1)O[C@H](CN(C)C(=O)c1ccc3c(c1)OCO3)[C@@H](C)CN([C@@H](C)CO)S2(=O)=O	-14
COCC(=O)Nc1ccc2c(c1)OC[C@H](C)NC[C@@H](C)[C@@H](OC)CN(C)C2=O	0
CCCNC(=O)C[C@@H]1CC[C@@H]2[C@H](COc3ccc(NS(=O)(=O)c4ccccc4C)cc3C(=O)N2C)O1	67*
COc1ccc(OC)c(NS(=O)(=O)c2ccc(N3CCCC3=O)cc2)c1	-120
C[C@@H]1CN([C@@H](C)CO)C(=O)c2cc(/C=C/c3ccccc3)cnc2O[C@@H]1CN(C)Cc1cccc(C(=O)O)c1	3
C[C@@H]1CN([C@@H](C)CO)C(=O)c2cc(C#CCC3CCCC3)cnc2O[C@H]1CN(C)C(=O)CC1CC1	0
C[C@H]1CN([C@@H](C)CO)C(=O)c2cc(C#CC(C)(C)O)cnc2O[C@@H]1CN(C)C(=O)C1CC1	-2
COc1ccccc1-c1cnc2c(c1)C(=O)N([C@@H](C)CO)C[C@@H](C)[C@@H](CN(C)Cc1ccccc1)O2	-2
C[C@@H]1CN([C@H](C)CO)S(=O)(=O)c2ccc(-c3ccc(C(=O)N(C)C)cc3)cc2O[C@H]1CN(C)C(=O)C1CCOCC1	-15
C[C@H]1CN([C@@H](C)CO)C(=O)c2cc(-c3ccc(F)cc3)cnc2O[C@@H]1CN(C)Cc1ccc(C(=O)O)cc1	1
C[C@H](CO)N1C[C@H](C)[C@H](CN(C)C(=O)CC2CC2)Oc2cc(-c3ccccc3)ccc2S1(=O)=O	-10
COc1ccccc1C#Cc1ccc2c(c1)O[C@H](CN(C)Cc1ccncc1)[C@@H](C)CN([C@@H](C)CO)S2(=O)=O	-1
CC1CCCC(NC(=O)COC(=O)c2ccccc2NC(=O)c2ccco2)C1C (stereo unspecified)	-171
Cc1nn(C)cc1NC(=O)C[C@@H]1CC[C@@H]2[C@@H](COc3ccc(NC(=O)Nc4cccc(Cl)c4)cc3C(=O)N2C)O1	48*
C[C@H]1CN([C@@H](C)CO)C(=O)c2cc(/C=C/c3ccccc3)cnc2O[C@@H]1CN(C)C(=O)c1ccncc1	-5
C[C@@H]1CN([C@H](C)CO)S(=O)(=O)c2ccc(C3=CCCCC3)cc2O[C@@H]1CN(C)C(=O)Nc1ccc2c(c1)OCO2	32*
C[C@H]1CN([C@@H](C)CO)C(=O)c2cc(/C=C/c3ccccc3)cnc2O[C@@H]1CN(C)C(=O)Cc1ccccn1	7
C[C@H]1CN([C@@H](C)CO)C(=O)c2cc(C#CC3CC3)cnc2O[C@@H]1CN(C)Cc1ccncc1	0
O=C1CC(c2ccco2)CC(O)=C1C=Nc1cc(Cl)ccc1O (stereo unspecified)	31*
C[C@@H]1CCCCO[C@@H](CN(C)CC2CCCCC2)[C@H](C)CN([C@@H](C)CO)C(=O)c2cc(NC(=O)Nc3cccc4ccccc34)ccc2O1	31*
NC(=O)C1CCN(C2=C(Cl)C(=O)c3ccccc3C2=O)CC1	70*
CCCNC(=O)C[C@@H]1CC[C@@H]2[C@H](COc3ccc(NC(=O)Nc4c(C)noc4C)cc3C(=O)N2C)O1	-258
C[C@H]1CN([C@@H](C)CO)S(=O)(=O)c2ccc(C#CC3(O)CCCC3)cc2O[C@H]1CN(C)C(=O)Nc1ccc(F)cc1	3
SMILES	miR-122 inh
CC(C)CC#Cc1cnc2c(c1)C(=O)N([C@@H](C)CO)C[C@H](C)[C@@H](CN(C)C(=O)Nc1cccc(F)c1)O2	5
C[C@@H]1CN([C@@H](C)CO)S(=O)(=O)c2ccc(C3=CCCCC3)cc2O[C@@H]1CN(C)C(=O)CC1CC1	-3
CCCN(C)C[C@H]1Oc2cc(C#CC(C)C)ccc2S(=O)(=O)N([C@H](C)CO)C[C@H]1C	-22
C[C@H]1CN([C@@H](C)CO)C(=O)c2cc(-c3ccc(F)cc3)cnc2O[C@@H]1CN(C)C(=O)c1ccccn1	5
C[C@H]1CN([C@@H](C)CO)C(=O)c2cc(-c3ccncc3)cnc2O[C@@H]1CN(C)C(=O)Cc1ccccn1	-2
C[C@@H]1CN([C@@H](C)CO)S(=O)(=O)c2ccc(/C=C/c3ccccc3)cc2O[C@@H]1CN(C)C(=O)Nc1cccc(F)c1	-35
C[C@H](CO)N1C[C@H](C)[C@@H](CN(C)Cc2cncnc2)Oc2ncc(-c3cncnc3)cc2C1=O	9
CCC(=O)N(C)C[C@H]1Oc2ncc(-c3cccc(OC)c3)cc2C(=O)N([C@@H](C)CO)C[C@@H]1C	2
C[C@@H]1CN([C@H](C)CO)S(=O)(=O)c2ccc(-c3cccc(C(=O)N(C)C)c3)cc2O[C@@H]1CN(C)C(=O)Nc1ccccc1	-31
COc1ccc(C#Cc2ccc3c(c2)O[C@@H](CN(C)C)[C@@H](C)CN([C@H](C)CO)S3(=O)=O)cc1	3
C[C@H](CO)N1C[C@H](C)[C@@H](CN(C)Cc2cccc(C(=O)O)c2)Oc2ncc(/C=C/c3ccccc3)cc2C1=O	1
CC(=O)Nc1ccc2c(c1)C(=O)N(C)[C@@H]1CC[C@@H](CC(=O)NCc3ccc(Cl)cc3)O[C@H]1CO2	68*
C[C@H](CO)N1C[C@H](C)[C@H](CN(C)C(=O)c2ccccn2)Oc2cc(C#CCC3CCCC3)ccc2S1(=O)=O	0
C[C@@H]1CN([C@H](C)CO)C(=O)c2cc(C#Cc3ccccn3)cnc2O[C@@H]1CN(C)CC1CCOCC1	-1
C[C@H](CO)N1C[C@H](C)[C@@H](CN(C)CC2CCCCC2)Oc2c(NS(=O)(=O)c3cccs3)cccc2C1=O	33*
